# PMC6792352, “Limited Chemical Structural Diversity Found to Modulate Thyroid Hormone Receptor in the Tox21 Chemical Library” (Environmental Health Perspectives, 2019)
# Structures can show the parent of a compound that is named as a salt.
# Tested on: thyroid hormone receptor (endogenous TRα and TRβ)
# Set-up: species or system GH3-TRE-Luc (rat pituitary); GH3-TRE-Luc luciferase reporter, antagonist mode against 1 nM T3, loss of signal, qHTS
# Settings: antagonist mode, 1 nM T3, no GH3 cytotoxicity hit, read-out: Average AC50 (uM) GH3-TRE-Antag
row,Compound,AC50 [µM]
1,O=[N+]([O-])c1ccc(Oc2ccc(C(F)(F)F)cc2[N+](=O)[O-])cc1 [Fluorodifen],> 90
2,CN(C)c1ccc(N=Nc2ccccc2)cc1 [4-(Dimethylamino)azobenzene],80.1
3,CCOP(=S)(OCC)Oc1ccc(Cl)cc1Cl [Dichlofenthion],71.5
4,Cn1c(-c2ccccc2)cc(-c2ccccc2)[n+]1C [Difenzoquat metilsulfate],68.7
5,Nc1ccc(N=Nc2ccc(-c3ccc(N=Nc4c(S(=O)(=O)O)cc5cc(S(=O)(=O)O)c(N=Nc6ccccc6)c(O)c5c4N)cc3)cc2)c(N)c1 [C.I. Direct Black 38],14
6,ClC1(Cl)C2(Cl)C3(Cl)C4(Cl)C(Cl)(Cl)C5(Cl)C3(Cl)C1(Cl)C5(Cl)C24Cl (centres unmarked) [Mirex],> 90
7,COP(=S)(OC)Oc1ccc(Sc2ccc(OP(=S)(OC)OC)cc2)cc1 [Temephos],> 50
8,CCCSP(=O)(OCC)Oc1ccc(Br)cc1Cl (centres unmarked) [Profenofos],> 50
9,CCOc1ccc2c3c1O[C@H]1[C@@H](O)C=C[C@H]4[C@@H](C2)N(C)CC[C@@]341 [Ethylmorphine],44.9
10,Nc1ccc(-c2ccccc2)cc1 [4-Biphenylamine hydrochloride],76.8
11,"Oc1c(Br)cc(Br)cc1Br [2,4,6-Tribromophenol]",> 50
12,O=C(O)Cc1ccccc1 [Phenylacetic acid],18.1
13,CCOP(=S)(OCC)SCSC(C)(C)C [Terbufos],85
14,COP(=S)(OC)Oc1cc(Cl)c(Br)cc1Cl [Bromofos],65.8
15,CNC(=O)Oc1cccc(N=CN(C)C)c1 [Formetanate hydrochloride],70.8
16,"Brc1ccc(Oc2cc(Br)c(Br)cc2Br)c(Br)c1 [2,2',4,4',5-Pentabromodiphenyl ether]",39.4
17,CCCCCCCCCCCCBr [1-Bromododecane],93.3
18,Clc1cccc(N2CCNCC2)c1 [1-(3-Chlorophenyl)piperazine],20
19,NC(=S)Nc1ccccc1 [1-Phenyl-2-thiourea],43.9
20,C=CC(=O)OCCO [2-Hydroxyethyl acrylate],51.5
21,CC(C)NC(C)Cc1ccc(I)cc1 (centres unmarked) [Iofetamine hydrochloride],22.3
22,O=C(Nc1ccccc1)Nc1cnns1 [Thidiazuron],76.7
23,"Oc1ccc(Cl)c(Cl)c1 [3,4-Dichlorophenol]",59.5
24,C[C@]12CC[C@H]3[C@@H](CCC4=CC(=O)CC[C@@]43C)[C@@H]1CC[C@H]2O [Epitestosterone],38.7
25,O=C(O)C(F)(F)C(F)(F)C(F)(F)C(F)(F)C(F)(F)C(F)(F)C(F)(F)F [Ammonium perfluorooctanoate],77.1
26,C[C@]12CCC(=O)C=C1CC[C@@H]1[C@@H]2CC[C@@]2(C)[C@H]1CC[C@]2(C)O [17-Methyltestosterone],46
27,OC(c1ccccc1)(c1ccccc1)C1CCNCC1 [Azacyclonol],10.4
28,CC(C)=CC1C(C(=O)OCN2C(=O)C3=C(CCCC3)C2=O)C1(C)C (centres unmarked) [Tetramethrin],> 50
29,COP(=S)(OC)Oc1ccc([N+](=O)[O-])cc1Cl [Dicapthon],79
